Screening data (PubChem)
Most compounds without a hit are left out; they make up all but 3.5% or so of the library.
GDH-TPI counter-1: GDH-TPI coupled enzyme inhibition counter-screen; GDH-TPI coupled enzyme counterscreen, NADH absorbance; inhibition, % at 4.8 µM; 1.2% of 360,000 active; in the data active means inhibition above about 30%;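 further: 0% = DMSO wells and 100% = wells lacking the enzyme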
FBA Mtb inh: inhibitors of M. tuberculosis fructose-bisphosphate aldolase; inhibition, % at 1 µM; 2.3% of 360,000 active; P9WQA3; purified M. tuberculosis FBA, fluorescence read-out;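 further: 0% = vehicle and 100% = reference inhibitor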
Rv3671c inh: inhibitors of M. tuberculosis serine protease Rv3671c; P9WHR9; inhibition, % at 5.96 µM; 0.048% of 320,000 active; in the data active means inhibition above about 38%;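 further: extracellular domain of Rv3671c used as enzyme; 0% = enzyme with DMSO and 100% = no enzyme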
Target sequence (P9WHR9 whole entry, looked up, the tested form may be a part): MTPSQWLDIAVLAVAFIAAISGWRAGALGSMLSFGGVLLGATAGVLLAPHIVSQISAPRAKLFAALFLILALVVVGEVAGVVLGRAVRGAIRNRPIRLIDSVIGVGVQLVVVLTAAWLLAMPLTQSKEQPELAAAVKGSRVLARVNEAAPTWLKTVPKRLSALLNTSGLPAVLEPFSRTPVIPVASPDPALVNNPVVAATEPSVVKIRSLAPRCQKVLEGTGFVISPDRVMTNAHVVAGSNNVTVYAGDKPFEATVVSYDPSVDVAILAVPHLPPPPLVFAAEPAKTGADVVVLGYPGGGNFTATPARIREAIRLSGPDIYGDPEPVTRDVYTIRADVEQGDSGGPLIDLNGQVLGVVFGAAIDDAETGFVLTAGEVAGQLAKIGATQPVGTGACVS
Mtb UGM inh: blocks M. tuberculosis UGM enzyme. 0.06% of 320,000 active. P9WIQ1. inhibition, % at 10 µM. AID 504406. purified UGM, fluorescence polarization probe displacement; in the data active means inhibition above about 10%, passing the limit was not always enough; inconclusive means no clear call, values can overlap the other calls
Mtb bLac sens: beta-lactam sensitization of Mtb H37Rv. 0.27% of 330,000 active. M. tuberculosis H37Rv growth with meropenem, percent inhibition. inhibition, % at 25 µM; call rule not given here;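 further: growth measured after seven days incubation then overnight dye step; 0% = bacteria only wells and 100% = bacteria with antibiotic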
Mtb FBA inh conf: confirmation of M. tuberculosis fructose-bisphosphate aldolase inhibitors; shares compounds with FBA Mtb inh; purified M. tuberculosis FBA, fluorescence read-out; inhibition, % at 1 µM; 78% of 5,600 active; AID 651616;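 further: 0% = vehicle wells and 100% = reference inhibitor wells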
GDH-TPI counter-2: inhibits GDH-TPI coupling enzymes, flagging Mtb FBA hits; shares compounds with FBA Mtb inh; GDH-TPI coupled enzyme counterscreen, fluorescence; inhibition, % at 1 µM; 81% of 5,600 active; AID 652141; in the data active means inhibition above about 10%
GDH-TPI DR: GDH-TPI dose response counter-screen for Mtb FBA | shares compounds with FBA Mtb inh | 79% of 170 active | GDH-TPI coupled enzyme assay, fluorescence, artifact counterscreen | IC50, µM | AID 652145; call rule not given here
* hit, by the source's call. Unless noted, no stated cut-off is given here; in the data, active means inhibition above about 27%; inactive means the rest.

Screening Cc1ccc(C)c(N(C(=O)c2snc(C(N)=O)c2N)C(C(=O)NCC2CCCO2)c2ccc(C)o2)c1 (stereo not given) returned GDH-TPI counter-1 2.2, FBA Mtb inh 37.1*, Rv3671c inh -2.8, Mtb UGM inh 2.2, Mtb bLac sens 1.3, Mtb FBA inh conf 53.7* and GDH-TPI counter-2 47.6*.
CCC(C)NC(=O)C(=O)NCc1ccccn1 (stereo not given) was read as GDH-TPI counter-1 0.0, FBA Mtb inh 0.3, Rv3671c inh -3.2, Mtb UGM inh 2.7 and Mtb bLac sens 2.2.
O=C(/C=C/c1cccc([N+](=O)[O-])c1)n1cnc2ccccc21 was read as GDH-TPI counter-1 0.0 and FBA Mtb inh -1.2.
`CCC1(O)C(=O)OCc2c1cc1n(c2=O)Cc2cc3cc(O)ccc3nc2-1` (stereo not given) gave GDH-TPI counter-1 27.4, FBA Mtb inh 29.5*, Mtb FBA inh conf 132.7* and GDH-TPI counter-2 120.0*.
For COCCCNC(=O)/C(C#N)=C/c1c(N2CCN(c3ccc(OC)cc3)CC2)nc2c(C)cccn2c1=O the results were GDH-TPI counter-1 9.2, FBA Mtb inh 8.9, Rv3671c inh -6.6, Mtb UGM inh -0.2 and Mtb bLac sens 32.2.
Screening O=C(NCCc1ccc(Cl)cc1)C1CCC(CNc2c(N3CCCCC3)c(=O)c2=O)CC1 (stereo not given) returned GDH-TPI counter-1 -5.3, FBA Mtb inh -0.2, Rv3671c inh 3.8, Mtb UGM inh 0.7 and Mtb bLac sens 99.6.
`O=C(NCc1ccco1)c1ccc2c(c1)N(Cc1ccccc1)CCS2` gave GDH-TPI counter-1 20.8, FBA Mtb inh 51.4*, Rv3671c inh 2.8, Mtb UGM inh -1.8, Mtb bLac sens -1.9, Mtb FBA inh conf 114.6* and GDH-TPI counter-2 82.3*.
CCN1CCSc2ccc(C(=O)NCc3ccccc3Br)cc21 was read as GDH-TPI counter-1 14.8, FBA Mtb inh 59.2*, Rv3671c inh 5.9, Mtb UGM inh 0.8, Mtb bLac sens -6.2, Mtb FBA inh conf 0.8 and GDH-TPI counter-2 -1.9.
`O=C(c1cccn2c(=O)c3cc(Cl)ccc3nc12)N1CCOCC1` gave GDH-TPI counter-1 17.6, FBA Mtb inh 45.1*, Rv3671c inh -6.4, Mtb UGM inh -3.3, Mtb bLac sens inconclusive, Mtb FBA inh conf -2.6 and GDH-TPI counter-2 -3.9.
CC(C)Cn1cc(C(=O)N2CCC(C)CC2)c2c3ccccc3n(C)c2c1=O was read as GDH-TPI counter-1 9.0, FBA Mtb inh 25.8, Rv3671c inh -0.9, Mtb UGM inh 0.9 and Mtb bLac sens -3.7.
COc1ccc(/C=C/C(=O)OCC(=O)NC2CCCCCCC2)cc1 was read as GDH-TPI counter-1 5.4, FBA Mtb inh -2.2, Rv3671c inh -5.0, Mtb UGM inh -1.0 and Mtb bLac sens 77.4.
COc1ccc(/C=N/Nc2ccc(C(=O)O)cc2)c(OC)c1OC was read as GDH-TPI counter-1 20.4, FBA Mtb inh -0.2, Rv3671c inh 0.5, Mtb UGM inh -0.4 and Mtb bLac sens 19.4.
For O=C(OCc1ccccc1)N1CCC2CC1c1ccc(Cl)cc12 (stereo not given) the results were GDH-TPI counter-1 5.2 and FBA Mtb inh 4.5.
For Cc1ccn2c(NC(=O)c3cccs3)c(-c3ccccc3)nc2c1 the results were GDH-TPI counter-1 13.2, FBA Mtb inh 1.4, Rv3671c inh -3.8, Mtb UGM inh -1.5 and Mtb bLac sens -1.4.
`Cc1nc2cc3nc(C(F)(F)F)[nH]c3cc2[nH]1` gave GDH-TPI counter-1 -4.0, FBA Mtb inh 7.8, Rv3671c inh -0.2, Mtb UGM inh -0.7 and Mtb bLac sens -2.7.
`Cc1cc(OCC(=O)N[C@@H](Cc2ccccc2)C(=O)O)c2c3c(c(=O)oc2c1)CCCC3` gave GDH-TPI counter-1 -5.9, FBA Mtb inh 50.6*, Rv3671c inh -3.7, Mtb UGM inh -1.3, Mtb bLac sens 2.0, Mtb FBA inh conf 160.9* and GDH-TPI counter-2 117.0*.
Screening COc1ccccc1-c1oc2ccccc2c1C#CC(C)(C)O returned GDH-TPI counter-1 13.6, FBA Mtb inh 54.6*, Rv3671c inh -1.8, Mtb UGM inh 0.8, Mtb bLac sens inconclusive, Mtb FBA inh conf active and GDH-TPI counter-2 active.
`COc1ccc(-c2[nH]c(-c3cc(OC)c4c(c3)OCO4)nc2-c2ccccc2)cc1` gave GDH-TPI counter-1 15.1, FBA Mtb inh 61.5*, Rv3671c inh -9.8, Mtb UGM inh 1.9, Mtb bLac sens 73.2, Mtb FBA inh conf active and GDH-TPI counter-2 active.
Screening COc1ccccc1N1CCN(CC(=O)c2ccc3ccn(C(C)=O)c3c2)CC1 returned GDH-TPI counter-1 7.3, FBA Mtb inh 7.3, Rv3671c inh 0.3, Mtb UGM inh -0.5 and Mtb bLac sens -2.3.
For CCOC(=O)N1CCN(C(=O)c2cc3c(=O)n4ccccc4nc3s2)CC1 the results were GDH-TPI counter-1 13.0, FBA Mtb inh 49.0*, Rv3671c inh -6.7, Mtb UGM inh 0.6, Mtb bLac sens -11.1, Mtb FBA inh conf 66.5* and GDH-TPI counter-2 58.0*.
`Cc1[nH]c2ccc(F)cc2c(=O)c1SC(F)(F)C(F)C(F)(F)F` (stereo not given) gave GDH-TPI counter-1 0.0, FBA Mtb inh 2.5, Rv3671c inh 1.1, Mtb UGM inh 1.2 and Mtb bLac sens 1.1.
CSc1ccc(-c2cc3c(c4c2ccn4C)C2CCC3O2)cc1 (stereo not given) was read as FBA Mtb inh 100.7*, Mtb FBA inh conf 14.0 and GDH-TPI counter-2 11.5*.
Cc1cc(SCC(=O)NC2CCCC2)nc2ccccc12 was read as GDH-TPI counter-1 0.8, FBA Mtb inh -0.1, Rv3671c inh -2.2, Mtb UGM inh -1.5 and Mtb bLac sens 4.7.
Screening CCCCn1c(-c2cccc(Br)c2)nc2cc3[nH]c(=O)c(C(C)C)nc3cc21 returned GDH-TPI counter-1 20.6, FBA Mtb inh 34.0*, Rv3671c inh -19.0, Mtb UGM inh 2.8, Mtb bLac sens 83.7, Mtb FBA inh conf 8.0 and GDH-TPI counter-2 -0.5.
Screening NC(=O)CSC1=Nc2ccccc2C2=NC(c3ccccc3)C(=O)N12 (stereo not given) returned GDH-TPI counter-1 10.5, FBA Mtb inh 28.0*, Rv3671c inh 4.2, Mtb UGM inh 3.3, Mtb bLac sens -5.5, Mtb FBA inh conf 50.9* and GDH-TPI counter-2 43.0*.
Screening CCCC[C@@H](CN[C@H](C)CNC)NCC1CCC(C(C)(C)C)CC1 (stereo not given in full) returned Rv3671c inh 0.9, Mtb UGM inh 0.4 and Mtb bLac sens 98.9.
Screening COc1ccc(CNC(=O)c2c([S-])n(-c3ccc(C)cc3)c3cccc[n+]23)cc1 returned GDH-TPI counter-1 5.1, FBA Mtb inh 35.9*, Rv3671c inh -9.1, Mtb UGM inh -1.0, Mtb bLac sens 5.8, Mtb FBA inh conf 69.9* and GDH-TPI counter-2 96.6*.
